# Pf Dd2 inh: qHTS Primary assay for Inhibitors of Plasmodium falciparum Dd2 growth in vitro | 120,000 compounds, 4.3% hits | P. falciparum Dd2 growth, SYBR Green, 72 h | Potency, µM (series often up to 28.9 µM), for the others: at the top dose activity, negative = inhibition, hits mostly inhibitors | AID 1347417, 2020; active = well fitted inhibition curve with a large enough effect;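 also: plate controls were DMSO vehicle for no effect and reference drug for full effect; nearly all actives have a fitted effect of over 65% in size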
#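 Infected erythrocytes (Dd2, 0.3% parasitemia, 2.5% hematocrit final) are added to compound in RPMI-1640/Albumax II medium, grown 72 h at 37C in low oxygen, then lysed with saponin/Triton-X containing SYBR Green and read by fluorescence.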
# Numbers without * were called inactive; i = inactive; [ ] = remark or other dose. This excerpt belongs to a sample that is enriched for hits. Potency is read from the fitted curve at half-maximal effect.
SMILES,Pf Dd2 inh
COc1ccc(-c2nn(-c3ccccc3)cc2CN2CCCC(CO)C2)c(F)c1 (centres undefined),8.91µM*
CCOC(=O)C1CCCN(C(=O)C2CC(c3ccc(OC)c(OC)c3)CN(C(=O)COC)C2)C1 (centres undefined),i
CCNC(=O)NC1(CCOC)CCN(C(=O)Cc2cccc(OC)c2)CC1,i
C=CCOc1cccc(C(=O)N2CCC(Cc3ccc(OC)cc3)(C(=O)OCC)CC2)c1,i
COc1cccc(C2CNC(=O)c3nc(Cn4nc(C)c(C)c4C)[nH]c3C2)c1 (centres undefined),10µM*
CC(=O)N(Cc1cccnc1)c1nc2c(C)c(C)ccc2s1,i
CCC1(O)CCCN(C(=O)c2cc(COc3ccccc3OC)[nH]n2)C1 (centres undefined),-5.3%
Cc1cccc(C)c1-n1ncc(C(=O)Nc2ccc3c(c2)OCO3)c1C1CCN(C(=O)OC(C)(C)C)CC1,i
CCOC(=O)c1c(C)sc(-c2c(-c3cccc(Cl)c3)[nH]c3c2c(=O)n(C)c(=O)n3C)c1O,146.3%
Cc1noc(C)c1S(=O)(=O)N(C)Cc1cccc(C(F)(F)F)c1,i
COc1ccc(-c2noc(-c3ccc(N4CCCOCC4)nc3)n2)cc1,i
O=C([C@@H]1C[C@H](Oc2cccnc2)CN1C(=O)CCc1c[nH]c2ccccc12)N1CCOCC1,3.98µM*
CC(=O)NC[C@H]1O[C@H](Cc2cc(-c3ccc(F)cc3)on2)CC[C@@H]1O,i
COC(=O)[C@@H]1Cc2ncn(C)c2CN1C(=O)c1ccc(OC)cc1,14.0%[44.1 µM]
COC(=O)c1ccccc1NC(=O)Cc1noc2ccc(C)cc12,16.2%
Cc1sc2ccn(Cc3ccc(F)cc3)c(=O)c2c1C(=O)NCCCN1CCOCC1,-10.9%
Cc1cccc(CN2C(=O)c3ccccc3S(=O)(=O)c3ccc(C(=O)OCC4CCCO4)cc32)c1 (centres undefined),11.5%
CCN(CC)C(=O)N1CCCN(S(=O)(=O)c2ccccc2)CCC(=O)NCC1,-2.7%
COc1ccc(/C=C/c2nc(C#N)c(N3CCCCCC3)o2)cc1OC,-15.0%
CCn1cc(-c2ccc(Cl)cc2)cc1C(=O)O,15.1%
CC1(c2ccccc2)N(Cc2ccccc2F)C(=O)OC12CCN(C(=O)CN1CCOCC1)CC2 (centres undefined),i
CC1=C[C@@H](CN2CCN(c3ncccn3)CC2)[C@H](C(C)C)C[C@H]1Cc1nnc(-c2cncn2C)o1,-5.8%
CC(C)CCNC(=O)C1N(C(C)C)C(=O)C12CCCCC2 (centres undefined),i
O=C(Cc1c(F)cccc1Cl)N1CCC(c2noc(COc3ccc(F)cc3)n2)CC1,i
CCN1C(=O)C2(CCN(S(=O)(=O)c3cccc(C)c3)CC2)c2ccccc21,i
SMILES,Pf Dd2 inh
COc1cccc(OCc2nc3c(n2Cc2ccccc2)C(=O)N(C)CCN3)c1,i
O=C(c1ccc(CS(=O)(=O)c2c(Cl)cccc2Cl)o1)N1CCN(c2ccccc2)CC1,11.2µM*
CCOC(=O)c1[nH]c2c(c1Cc1ccccc1C)C(=O)CC(c1cc(OC)ccc1OC)C2 (centres undefined),5.01µM*
CC(=O)N1CCC2(CC1)SCC(=O)N2c1ccc(F)cc1,-21.2%
CCN1Cc2ccccc2NC(=O)C12CCNC2 (centres undefined),-19.1%
O=C(c1ccc2c(c1)N(Cc1ccccc1F)C(=O)c1ccccc1S2(=O)=O)N1CCCCC1,i
O=C(O)c1cc(-n2c(/C=C\c3ccc(F)cc3)nc3ccccc3c2=O)ccc1Cl,-12.2%
Cc1nc(CC2CCN(C(=O)Nc3ccc4c(c3)OCCO4)CC2)n[nH]1,-23.1%
CCCn1cc(S(=O)(=O)c2ccc(OC)cc2)c(=O)c2cc(F)c(N3CCCC(C)C3)cc21 (centres undefined),11.2µM*
COCCN(C)C[C@H]1C[C@H](CO)CN(C(=O)c2ccc(OC)c(F)c2)C1,2.8%
COc1ccc(-c2cc(C(F)(F)F)nc(SCC(=O)NCCc3ccccc3)n2)cc1,-15.1%
Cc1cc(NC(=O)CCS(=O)(=O)c2cc(Br)cc3c2N(C(=O)C2CC2)CC3)ccc1Br,4.47µM*
CC(C)n1ccnc1C1CCCN(S(=O)(=O)c2ccccc2Cl)C1 (centres undefined),i
COCCN1C(=O)c2ccccc2C(C(=O)Nc2nc3c(s2)CCC3)C12CCCC2 (centres undefined),12.6µM*
NC(=O)C1(NC(=O)c2ccc(S(=O)(=O)N3CCCC(O)C3)cc2)CCCC1 (centres undefined),-7.2%
CNC(=O)[C@@H]1CN(Cc2c(F)cccc2Cl)C[C@H]1CO,-11.9%
COc1ccc(C2Cn3nnc(-c4noc(COc5cccc(C)c5)n4)c3CO2)cc1 (centres undefined),10µM*
O=C(c1cccc2[nH]ccc12)N1CC(Oc2cccc(-c3nc(-c4ccccc4)no3)c2)C1,i[5.79 µM]
COc1ccc(C)cc1NC(=O)CC(=O)Nc1ccc2nc3n(c(=O)c2c1)CCCCC3,-12.7%
CCOc1ccc2nc(N(Cc3cccnc3)C(=O)C3CCCCC3)sc2c1,2.24µM*
CN(C)S(=O)(=O)N1CCCN(Cc2ccncc2)C(c2ccccc2)CC(=O)NCC1 (centres undefined),10µM*
Cc1ccc(CNC(=O)N2CCCN(C(=O)C3CC3)C(c3ccccc3)CC(=O)NCC2)cc1 (centres undefined),-8.8%
CC(C)n1cc(CN2CCC(Oc3ccc(C(=O)NC4CCCC4)cc3Cl)CC2)cn1,-9.8%
O=C1C(N2CCN(S(=O)(=O)c3cccc(F)c3)CC2)CCN1Cc1cccnc1 (centres undefined),27.6%
NC(=O)[C@@H](Cc1ccccc1)NC(=O)C1=C[C@@H](NC(=O)c2ccc(F)c(Cl)c2)[C@@H](O)[C@H](O)C1,-18.0%
SMILES,Pf Dd2 inh
CN1CCN(c2nc3c(c(=O)[nH]2)CCN(Cc2cc(Cl)ccc2F)CC3)CC1,74.4%[5.79 µM]
COCCN1C(=O)c2ccccc2C(C(=O)Nc2nncs2)C12CCCC2 (centres undefined),-9.7%
Cc1ccc(-c2cc(C(=O)N3CCN(S(=O)(=O)c4ccc(Br)s4)CC3)[nH]n2)cc1C,3.4%
COC(=O)[C@@H]1Cc2c([nH]c3ccccc23)[C@H]2C[C@@H](NCc3cccnc3)C[C@@H](c3ccc(F)c(F)c3)N21,-11.6%
CCC(=O)N1CCc2cc(Br)cc(S(=O)(=O)CCC(=O)NCCc3ccc(C)cc3)c21,-12.6%
Cn1ccnc1CN1CCCC(c2ccc(C(=O)O)cc2)C1 (centres undefined),-2.9%
Cc1nnc(CN(C)C(=O)c2cccc(S(=O)(=O)N3CCOCC3)c2)o1,-4.5%
O=c1c2ccccc2nc2sc(Nc3cccc(C(F)(F)F)c3)nn12,-11.1%
CCNC(=O)N1CCC(OC2CCN(S(C)(=O)=O)CC2)CC1,10.0%
COCC(=O)Nc1cc(C(=O)N2CCc3cc(OC)c(OC)cc3C2)c2c(c1)nc(C1CCC1)n2C,i
O=C(CCC1CCN(C(=O)c2cc(C3CC3)[nH]n2)CC1)N1CCC(Cc2ccccc2)CC1,i
Cc1nn(CC(=O)NCc2ccc(N(C)C)cc2)c(=O)c2nc(C(C)C)sc12,i
c1coc(-c2nc(CNC3CCC4(CCNCC4)CC3)no2)c1,11.2µM*
COc1cccc(C(=O)N2CC[C@H]3COC(=O)N3c3cc(F)ccc3C2)c1,-4.5%[44.1 µM]
O=C1OC[C@@H]2CCN(Cc3ccc4c(c3)OCO4)Cc3ccc(F)cc3N12,i
O=C(NCCN1CCOC1=O)c1cn(Cc2ccccc2C(F)(F)F)nn1,2.2%
CCCNC(=O)N1CCC(O)(c2csc(CN3CCc4ccccc4C3)n2)CC1,i
COc1cc(NC(=O)Cn2cccc2-c2nc(-c3ccc(F)cc3)no2)cc(OC)c1OC,40.8%
Cc1ccc(CC(=O)NCCc2noc(C3CC3)n2)cc1,24.8%
Cn1cc(CN2CCNc3cc(-c4ccccc4)ncc3C2)cn1,i
N#Cc1cccc(NC(=S)N[C@H]2CO[C@H]3[C@@H]2OC[C@@H]3n2nnnc2Oc2ccccc2)c1,i
CCCCC1CCC(C(=O)N2CC(=O)Nc3ccc(Br)cc3C2c2ccc(F)cc2)CC1 (centres undefined),10µM*

# Bioassay records (PubChem)
